The values below come from PubChem BioAssay.

The nature of test [1]: antimalarial activity against Dd2 strain (AID 2302;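 active = growth inhibition above 50% at the single 2 µM test dose, taken to imply half-maximal potency below 2 µM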;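 also: 0% = DMSO untreated growth and 100% = chloroquine plus artemisinin killed control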). The note with it: P. falciparum Dd2 in RBCs, LDH growth readout, 72 h; at 2 µM; stronger effect = higher value.
The nature of test [2]: human hepatoma cell viability loss – ATP luminescence, cytotoxicity control for P. falciparum antimalarial project, primary screen (AID 2303;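 active = inhibition above 50%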;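 also: 0% = DMSO wells and 100% = digitonin-killed cells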). The note with it: HepG2 viability, 24-48 h, at 10 µM, stronger effect = higher value.
The target of test [3] is L-lactate dehydrogenase (Plasmodium falciparum (isolate CDC / Honduras)) (UniProt Q27743). Put plainly: PfLDH activity inhibition – cell lysate, 3D7 strain, counter-screen for P. falciparum growth inhibition project (AID 2304).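 Also: 0% = vehicle and 100% = reference inhibitor.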 The note with it: P. falciparum 3D7 crude extract, LDH APAD/NBT absorbance; at 2 µM; stronger effect = higher value. On the technique in general: Counterscreens check selectivity or assay interference.
Chain of L-lactate dehydrogenase (Plasmodium falciparum (isolate CDC / Honduras)) (Q27743 whole entry, looked up): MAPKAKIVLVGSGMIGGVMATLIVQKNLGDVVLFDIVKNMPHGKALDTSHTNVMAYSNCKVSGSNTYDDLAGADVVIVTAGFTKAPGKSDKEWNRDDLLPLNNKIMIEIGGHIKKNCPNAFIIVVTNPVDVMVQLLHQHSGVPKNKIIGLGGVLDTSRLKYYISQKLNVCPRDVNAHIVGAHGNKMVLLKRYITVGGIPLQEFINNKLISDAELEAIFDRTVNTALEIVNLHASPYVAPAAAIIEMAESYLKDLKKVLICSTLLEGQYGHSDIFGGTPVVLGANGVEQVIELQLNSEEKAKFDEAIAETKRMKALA

The nature of test [4]: inhibition of 3D7 malaria parasite growth – strain 3D7 (AID 2306).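 Also: 0% = DMSO wells and 100% = chloroquine plus artemisinin control wells.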 The settings on record: P. falciparum 3D7 erythrocytic growth, LDH absorbance, 72 h; at 2 µM; stronger effect = higher value.
Test [5] addresses Calcium-dependent protein kinase 1 (Plasmodium falciparum (isolate 3D7)) (UniProt P62344). Put plainly: PfCDPK1 kinase inhibitors, biochemical, TCAMS library (AID 1159585; cut-off not given, nearly all actives have IC50 up to about 0.98 µM;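 also: inhibitors leave more ATP so luminescence rises with inhibition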). The settings on record: recombinant PfCDPK1, Kinase-Glo ATP depletion luminescence.
The target of test [6] is Plasmodium falciparum protein kinase 6 (PK6, PF3D7_1337100) (UniProt Q8IDW1). Put plainly: PfPK6 kinase inhibitors, biochemical, TCAMS library (AID 1159586). The settings on record: recombinant PfPK6, Kinase-Glo ATP depletion luminescence.
Chain of Plasmodium falciparum protein kinase 6 (PK6, PF3D7_1337100) (Q8IDW1 1-305): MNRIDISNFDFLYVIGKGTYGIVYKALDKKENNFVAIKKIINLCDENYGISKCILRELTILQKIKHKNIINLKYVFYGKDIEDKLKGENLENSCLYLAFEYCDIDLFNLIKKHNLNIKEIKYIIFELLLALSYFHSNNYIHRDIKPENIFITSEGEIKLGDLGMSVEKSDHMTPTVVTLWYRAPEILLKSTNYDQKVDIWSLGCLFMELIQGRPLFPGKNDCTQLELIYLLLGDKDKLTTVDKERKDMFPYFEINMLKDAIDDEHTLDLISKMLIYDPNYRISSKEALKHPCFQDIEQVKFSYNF
Test [7] addresses Protein kinase 7 (PK7), Plasmodium falciparum 3D7 (PF3D7_0213400) (UniProt Q7YTF7). Put plainly: inhibition of Plasmodium PK7 catalytic activity – biochemical, TCAMS antimalarial set, Kinase-Glo luminescence (AID 1159587). The settings on record: recombinant PfPK7, Kinase-Glo ATP depletion luminescence. For orientation: In Kinase-Glo more light means more ATP remaining.
For test [8], the target named is Calcium-dependent protein kinase 4 (Plasmodium falciparum (isolate 3D7)) (UniProt Q8IBS5). The test is described as follows: PfCDPK4 kinase inhibitors, biochemical, TCAMS library (AID 1159588; cut-off not given, nearly all actives have IC50 up to about 0.91 µM). The settings on record: recombinant PfCDPK4, Kinase-Glo ATP depletion luminescence.
Chain of Calcium-dependent protein kinase 4 (Plasmodium falciparum (isolate 3D7)) (Q8IBS5 whole entry, looked up): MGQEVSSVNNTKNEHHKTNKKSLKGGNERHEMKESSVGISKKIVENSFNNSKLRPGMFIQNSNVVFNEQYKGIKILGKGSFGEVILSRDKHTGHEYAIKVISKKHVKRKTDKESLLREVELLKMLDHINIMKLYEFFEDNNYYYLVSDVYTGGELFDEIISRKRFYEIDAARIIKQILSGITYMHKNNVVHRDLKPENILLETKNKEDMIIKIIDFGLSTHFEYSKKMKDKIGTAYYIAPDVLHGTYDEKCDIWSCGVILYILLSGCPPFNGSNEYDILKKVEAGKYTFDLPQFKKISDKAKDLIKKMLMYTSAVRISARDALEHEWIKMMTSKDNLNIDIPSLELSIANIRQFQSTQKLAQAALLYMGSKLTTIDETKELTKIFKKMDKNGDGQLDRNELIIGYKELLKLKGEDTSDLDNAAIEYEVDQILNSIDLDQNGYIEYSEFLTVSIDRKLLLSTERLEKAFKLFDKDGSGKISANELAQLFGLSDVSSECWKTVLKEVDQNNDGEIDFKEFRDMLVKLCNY

SMILES strings stand for the structures. Unmarked numbers belong to inactive results. For part of these data: Potency and affinity values are given separately. Calls of active or inactive are those of the source. Unless noted, no rule for the calls is given here.

Chain of Protein kinase 7 (PK7), Plasmodium falciparum 3D7 (PF3D7_0213400) (Q7YTF7 1-343): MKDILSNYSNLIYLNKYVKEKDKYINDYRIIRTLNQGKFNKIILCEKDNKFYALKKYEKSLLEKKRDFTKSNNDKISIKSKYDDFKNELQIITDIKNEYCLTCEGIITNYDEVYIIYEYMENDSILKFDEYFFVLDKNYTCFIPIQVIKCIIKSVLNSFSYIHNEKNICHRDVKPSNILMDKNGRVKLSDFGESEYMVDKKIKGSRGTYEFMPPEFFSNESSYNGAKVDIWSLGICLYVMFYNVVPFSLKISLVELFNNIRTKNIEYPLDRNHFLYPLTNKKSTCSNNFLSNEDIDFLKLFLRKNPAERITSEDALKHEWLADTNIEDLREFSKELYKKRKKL
Chain of Calcium-dependent protein kinase 1 (Plasmodium falciparum (isolate 3D7)) (P62344 whole entry, looked up): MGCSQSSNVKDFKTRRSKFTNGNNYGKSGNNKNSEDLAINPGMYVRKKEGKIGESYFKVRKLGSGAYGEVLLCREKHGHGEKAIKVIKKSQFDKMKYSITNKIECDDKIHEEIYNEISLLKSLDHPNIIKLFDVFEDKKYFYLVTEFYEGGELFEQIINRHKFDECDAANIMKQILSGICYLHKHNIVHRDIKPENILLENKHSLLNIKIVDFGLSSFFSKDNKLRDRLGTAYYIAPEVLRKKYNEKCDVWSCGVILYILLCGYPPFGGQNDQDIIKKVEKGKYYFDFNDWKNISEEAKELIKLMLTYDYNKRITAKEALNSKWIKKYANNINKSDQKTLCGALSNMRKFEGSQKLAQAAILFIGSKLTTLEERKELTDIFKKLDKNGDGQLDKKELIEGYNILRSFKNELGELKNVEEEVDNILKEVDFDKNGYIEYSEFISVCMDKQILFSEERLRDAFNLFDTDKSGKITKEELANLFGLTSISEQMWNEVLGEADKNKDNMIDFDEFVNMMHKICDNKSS

Usually inhibition stands for the change of the read-out against control, counted positive when it falls. As to `O=C(NCc1ccccc1)NC(CCCN1CCC(Oc2cccc(Cl)c2)CC1)c1ccc(Cl)c(Cl)c1` (stereo not drawn), the growth inhibition was 57% (active) in test [1] and 81% (active) in test [4]. Besides, the inhibition in test [2] was 15%; in test [3] it was 4%. Moreover, the result in test [5], in test [6], in test [7] and in test [8] was inactive.

Turning to `C[C@@H](Oc1cc(-n2cnc3ccc(OCC4CCN(S(C)(=O)=O)CC4)cc32)sc1C(N)=O)c1ccccc1C(F)(F)F`, the growth inhibition in test [1] is 50% (active); in test [4] it was 84% (active). Further, the figures for the inhibition in test [2] and in test [3] were 31% and 5%, respectively. Further, the result in test [5], in test [6], in test [7] and in test [8] was inactive.

Turning to `COc1ccc(-c2nc3cccnc3n2CC(=O)Nc2cc(Cl)c(Cl)cc2Cl)c(OC)c1`, the growth inhibition is 17% in test [1] and 100% (active) in test [4]. Moreover, the values for the inhibition in test [2] and in test [3] were 99% (active) and 1%, respectively. Further, the result in test [5], in test [6], in test [7] and in test [8] was inactive.

Consider `Clc1ccc2c(NCCc3ccccc3)ccnc2c1`, for which the growth inhibition in test [1] was 99% (active); in test [4], 93% (active). Moreover, the inhibition in test [2] is 31%; in test [3], -3%. The outcome in test [5], in test [6], in test [7] and in test [8] was inactive.

With `CC(C)COc1ccc(Cl)cc1Cc1ccc(-c2nc3ccc(CCN4CCCC4)cc3[nH]2)o1`, the growth inhibition in test [1] is 94% (active); in test [4], 100% (active). The results for the inhibition in test [2] and in test [3] were 34% and 1%, respectively. Besides, the outcome in test [5], in test [6], in test [7] and in test [8] was inactive.

Regarding `CCOC(=O)C1=C(C)NC2=C(C(=O)C(C(=O)OC)C(C)C2)C1c1cc(Br)c(OCC)c(OC)c1` (stereo not drawn), the growth inhibition is 99% (active) in test [1] and 101% (active) in test [4]. Besides, the inhibition in test [2] is 8%; in test [3] it was 0%. The result in test [5], in test [6], in test [7] and in test [8] was inactive.

Consider `CS(=O)(=O)CCNCc1ccc(-c2ccc3c(Nc4ccc(Cl)cc4F)ccnc3c2)o1`, for which the values for the growth inhibition in test [1] and in test [4] were 98% (active) and 99% (active), respectively. Also, the inhibition in test [2] is 6%; in test [3], -3%. Also, the outcome in test [5], in test [6], in test [7] and in test [8] was inactive.

With `O=C(/C=C/c1ccc(F)cc1)NC1CCC(CCN2CCc3ccccc3CC2)CC1` (stereo not drawn), the results for the growth inhibition in test [1] and in test [4] were 36% and 91% (active), respectively. Further, the inhibition in test [2] was 27%; in test [3], 4%. Further, the result in test [5], in test [6], in test [7] and in test [8] was inactive.

With `COc1cccc2c1CCN(CCN1CCC(NC(=O)c3ccc(-c4cccc(Cl)c4Cl)cc3)CC1)C2`, the growth inhibition in test [1] is 38%; in test [4] it was 100% (active). In addition, the inhibition in test [2] is 47%; in test [3] it was -1%. The result in test [5], in test [6], in test [7] and in test [8] was inactive.

Turning to `CCCN(CCC)C(=S)N=Nc1c(O)[nH]c2ccccc12`, the growth inhibition in test [1] is 86% (active); in test [4], 97% (active). For the same molecule, the values for the inhibition in test [2] and in test [3] were 28% and -3%, respectively. In addition, the result in test [5], in test [6], in test [7] and in test [8] was inactive.

Consider `CCOc1cc2ncnc(Nc3cc(Cl)c(Cl)c(Cl)c3)c2cc1OCC`, for which the growth inhibition in test [1] was 98% (active); in test [4] it was 102% (active). The results for the inhibition in test [2] and in test [3] were 11% and -3%, respectively. For the same molecule, the outcome in test [5], in test [6], in test [7] and in test [8] was inactive.

On to `c1cc(CNCCc2ccncc2)cc(-c2cccc(-c3nc4ccccc4[nH]3)c2)c1`, for which the results for the growth inhibition in test [1] and in test [4] were 88% (active) and 100% (active), respectively. Also, the figures for the inhibition in test [2] and in test [3] were 21% and 1%, respectively. The outcome in test [5], in test [6], in test [7] and in test [8] was inactive.

With `CCOc1ccc2c(NN=Cc3ccc(F)cc3)cc(C)nc2c1`, the growth inhibition in test [1] is 99% (active); in test [4], 101% (active). Moreover, the inhibition is 22% in test [2] and -3% in test [3]. Besides, the outcome in test [5], in test [6], in test [7] and in test [8] was inactive.

On to `Cn1nc(-c2ccc(CNC3CCc4ccccc43)cc2)c2cnc(NCCCN3CCCC3)nc21` (stereo not drawn), for which the growth inhibition in test [1] was 22%; in test [4], 92% (active). Also, the inhibition in test [2] was 27%; in test [3], -4%. For the same molecule, the result in test [5], in test [6], in test [7] and in test [8] was inactive.

Consider `COc1cc2c(c(OC)c1[N+](=O)[O-])C=CC1(O2)N(C)c2ccc([N+](=O)[O-])cc2C1(C)C` (stereo not drawn), for which the values for the growth inhibition in test [1] and in test [4] were 89% (active) and 92% (active), respectively. Moreover, the inhibition in test [2] was -13%; in test [3], -5%. In addition, the outcome in test [5], in test [6], in test [7] and in test [8] was inactive.

For `CC(=O)Nc1ccc(OCCN(Cc2ccccc2OC(F)(F)F)c2ccc(C(F)(F)F)c(C#N)c2)c(Cl)c1`, the growth inhibition in test [1] and in test [4] was 96% (active) each time. For the same molecule, the inhibition in test [2] was 8%; in test [3], 5%. Moreover, the outcome in test [5], in test [6], in test [7] and in test [8] was inactive.

For the molecule `COc1ccccc1N1CCN(Cc2c(O)ccc3cc(Br)ccc23)CC1`, the growth inhibition in test [1] is 75% (active); in test [4], 89% (active). The inhibition in test [2] was 8%; in test [3], 2%. Moreover, the result in test [5], in test [6], in test [7] and in test [8] was inactive.

Take `CN(C)Cc1cc2c(O)c(Cc3ccccc3)ccc2o1`: the growth inhibition in test [1] was 69% (active); in test [4] it was 85% (active). In addition, the values for the inhibition in test [2] and in test [3] were 3% and -8%, respectively. The result in test [5], in test [6], in test [7] and in test [8] was inactive.

For the molecule `Cc1cc(NN=Cc2ccc(F)cc2)c2ccc(C(F)(F)F)cc2n1`, the growth inhibition is 24% in test [1] and 95% (active) in test [4]. Also, the inhibition in test [2] is 4%; in test [3], -2%. For the same molecule, the result in test [5], in test [6], in test [7] and in test [8] was inactive.

For `Cc1ccc2c(Cl)c(C(=O)N3CCCc4ccccc43)sc2c1`, the figures for the growth inhibition in test [1] and in test [4] were 15% and 99% (active), respectively. Moreover, the inhibition in test [2] is 4%; in test [3], 0%. For the same molecule, the result in test [5], in test [6], in test [7] and in test [8] was inactive.

On to `CC(=O)Nc1ncc(C(=O)Nc2cccc(-c3cccc(-c4nc5c(C)cccc5[nH]4)c3)c2)s1`, for which the growth inhibition was 64% (active) in test [1] and 94% (active) in test [4]. For the same molecule, the inhibition was 15% in test [2] and 4% in test [3]. Further, the result in test [5], in test [6], in test [7] and in test [8] was inactive.
